Consider 28 compounds from the supplement of paper PMC7366291.

What all share (conditions): 25 µM; exposure: 24-48 hpf
Assay [1] has as its system Danio rerio Tg(wt1b:EGFP) embryo, pronephros. In words: glomerular separation, fold change vs DMSO control; higher = glomeruli further apart (abnormal). The gist of the method: (§1)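 From 24 to 48 hpf, at 28.5°C, dechorionated Tg(wt1b:EGFP) zebrafish embryos sat in HEPES-buffered E3 with 0.003% PTU carrying 25 μM compound and 0.5% DMSO. Their pronephroi were imaged dorsally in 96-well plates filled with agarose, using 470 nm light and 10 z-slices. A Fiji macro measured distances and angles between 16 reference points that were set manually on maximum projections, and any value more than 2 SD from its feature mean was excluded. Features are expressed as fold change relative to the mean of DMSO-treated embryos imaged on the same day.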

For assay [2] the test system is unchanged. In words: glomerular width (mean of left and right), fold change vs DMSO control; higher = wider glomerulus. The gist of the method:
as §1

Assay [3] has the same test system. In words: fraction of imaged embryos annotated as normal kidney; higher = less nephrotoxic; extreme values may be limits of the assay. The gist of the method: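 Tricaine-anaesthetised Tg(wt1b:EGFP) zebrafish larvae were oriented dorsally in agarose-filled 96-well plates, and their pronephroi were recorded by widefield fluorescence at 470 nm in 10 z-slices. Before this, the dechorionated embryos had been exposed in 12-well plates to 25 μM compound in 0.5% DMSO and 5 mM HEPES-buffered E3 with 0.003% PTU, from 24 to 48 hpf at 28.5°C. Maximum projections were annotated manually for each embryo, and the read-out is the fraction per treatment classed as normal kidney.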

The test system is the same in assay [4]. In words: pronephric angle neck segment to proximal convoluted tubule (mean of left and right), fold change vs DMSO control; higher = larger pronephric angle. The gist of the method: as §1

Structures can show the parent of a compound that is named as a salt. ± gives the standard deviation or the standard deviation of the averaged measurements.

As for `Cc1c(O)c(=O)n(-c2ccccc2)n1C` [Antipyrine, 4-hydroxy], the glomerular separation in assay [1] is 1.2 ± 0.38. The same compound gave a glomerular width in assay [2] of 0.951 ± 0.064. For the same compound, in assay [3], the “fraction of imaged embryos annotated as normal kidney” value (“fraction of imaged embryos annotated” for short) was found to be 0.583. Moreover, the “pronephric angle neck segment” value in assay [4] came to 1.03 ± 0.028.
With `O=C1C(O)=C([C@H]2CC[C@H](c3ccc(Cl)cc3)CC2)C(=O)c2ccccc21` [Atovaquone], in assay [1], the glomerular separation was 1.05 ± 0.35. Also, the glomerular width in assay [2] is 0.992 ± 0.027. Also, the “fraction of imaged embryos annotated” value in assay [3] is 0.917. Further, in assay [4], the “pronephric angle neck segment” value was determined as 0.959 ± 0.017.
Compound `CC1(C)OC(=O)NC1=O` [Dimethadione] showed a glomerular separation in assay [1] of 1.27 ± 0.36. In assay [2], this compound came in with a glomerular width of 0.89 ± 0.031. Also, the “fraction of imaged embryos annotated” value in assay [3] stood at 0.667. Besides, the “pronephric angle neck segment” value in assay [4] stood at 1.0483 ± 0.00042.
As to `CCN[C@H]1C[C@H](C)S(=O)(=O)c2sc(S(N)(=O)=O)cc21` [Dorzolamide hydrochloride], in assay [1], the glomerular separation was 1.08 ± 0.35. This compound showed a glomerular width in assay [2] of 0.955 ± 0.029. Moreover, the “fraction of imaged embryos annotated” value in assay [3] is 0.75. Besides, the “pronephric angle neck segment” value in assay [4] came to 1.024 ± 0.0028.
For `NNCCc1ccccc1` [Phenelzine sulfate] the same measures were 0.964 ± 0.27, 1.04 ± 0.016, 0.833 and 0.93 ± 0.067.
Compound `COc1cc(C)nc(-n2nc(C)cc2OC)n1` [Epirizole] registered a glomerular separation in assay [1] of 1.39 ± 0.73. In addition, the glomerular width in assay [2] was 0.957 ± 0.021. For the same compound, the “fraction of imaged embryos annotated” value in assay [3] turned out to be 0.75. In assay [4], the “pronephric angle neck segment” value turned out to be 1.03 ± 0.027.
Take `CCCCNc1ccc(C(=O)OCCN(C)C)cc1`: the glomerular separation in assay [1] was 1.01 ± 0.33. The compound further came in with a glomerular width in assay [2] of 0.959 ± 0.096. Moreover, in assay [3], the “fraction of imaged embryos annotated” value stood at 0.833. Also, the “pronephric angle neck segment” value in assay [4] is 1.057 ± 0.0014.
The corresponding values for `OC(CCN1CCCCC1)(c1ccccc1)C1CC2C=CC1C2` (configuration not stated) [Biperiden hydrochloride] are 1.06 ± 0.13, 1.02 ± 0.047, 0.917 and 1.01 ± 0.022.
Take `O=C(O)c1cc(/N=N/c2ccc(S(=O)(=O)Nc3ccccn3)cc2)ccc1O` [Sulfasalazine]: the glomerular separation in assay [1] turned out to be 0.959 ± 0.28. The glomerular width in assay [2] was 1.02 ± 0.016. The “fraction of imaged embryos annotated” value in assay [3] worked out at 0.917. Besides, the “pronephric angle neck segment” value in assay [4] was determined as 0.999 ± 0.034.
In assay [1], `NS(=O)(=O)c1cc2c(cc1Cl)N=C(CSCc1ccccc1)NS2(=O)=O` [Benzthiazide] had a glomerular separation of 0.917 ± 0.25. Moreover, the glomerular width in assay [2] was determined as 0.919 ± 0.05. In addition, the “fraction of imaged embryos annotated” value in assay [3] is 0.917. In addition, in assay [4], the “pronephric angle neck segment” value was found to be 0.965 ± 0.028.
For `Nc1ccc(S(=O)(=O)Nc2nccs2)cc1` [Sulfathiazole] the same measures were 0.931 ± 0.36, 0.936 ± 0.027, 0.917 and 0.957 ± 0.019.
For `CC(C)NC[C@@H](O)COc1cccc2ccccc12` [(R)-Propranolol hydrochloride] the same measures were 1.07 ± 0.46, 0.963 ± 0.013, 0.833 and 0.98475 ± 0.00073.
For `CC1(C)O[C@@H]2[C@@H](CO[C@@]3(COS(N)(=O)=O)OC(C)(C)O[C@@H]23)O1` [Topiramate] the same measures were 1.18 ± 0.51, 1.086 ± 0.0046, 0.583 and 1 ± 0.025.
The compound `CN(C)CCC=C1c2ccccc2COc2ccccc21` [Doxepin hydrochloride] displayed a glomerular separation in assay [1] of 0.925 ± 0.22. The glomerular width in assay [2] worked out at 0.99 ± 0.035. For the same compound, in assay [3], the “fraction of imaged embryos annotated” value is 0.917. Further, the “pronephric angle neck segment” value in assay [4] turned out to be 1.01 ± 0.076.
For `CN(C)CCOC(C)(c1ccccc1)c1ccccn1` (configuration not stated) [Doxylamine succinate] the same measures were 1.15 ± 0.53, 0.9589 ± 0.009, 0.818 and 1.01 ± 0.065.
For `NC[C@@H]1O[C@@H](O[C@H]2[C@H](O)[C@@H](O[C@H]3O[C@H](CO)[C@@H](O)[C@H](N)[C@H]3O)[C@H](N)C[C@@H]2N)[C@@H](O)[C@H](O)[C@H]1O` [Kanamycin A sulfate] the same measures were 1.07 ± 0.33, 1.01 ± 0.046, 0.667 and 1.01 ± 0.052.
For `N[C@@H]1CCCCN(c2c(F)cc3c(=O)c(C(=O)O)cn(C4CC4)c3c2Cl)C1` [Besifloxacin hydrochloride] the same measures were 0.997 ± 0.35, 1.02 ± 0.033, 0.833 and 1.02 ± 0.018.
Turning to `Nc1nc2c(ncn2COCCO)c(=O)[nH]1` [Acyclovir], the glomerular separation in assay [1] is 1.05 ± 0.49. In assay [2], this compound showed a glomerular width of 1.06 ± 0.041. Besides, in assay [3], the “fraction of imaged embryos annotated” value came out at 0.583. Besides, the “pronephric angle neck segment” value in assay [4] came out at 0.888 ± 0.022.
For `CCCc1ncc(C[n+]2ccccc2C)c(N)n1` [Amprolium hydrochloride] the same measures were 1.14 ± 0.19, 0.936 ± 0.042, 1 and 1 ± 0.018.
The corresponding values for `COc1cccc(N(C)C(=S)Oc2ccc3c(c2)CCCC3)n1` [Liranaftate] are 1.14 ± 0.62, 1.025 ± 0.0045, 0.667 and 1.06 ± 0.033.
For `COc1ccc2cc([C@H](C)C(=O)O)ccc2c1` [Naproxen] the same measures were 2.89 ± 1.8, 0.9508 ± 0.0065, 0.167 and 1.52 ± 0.036.
`NC(=O)c1cnccn1` [Pyrazinamide] had a glomerular separation in assay [1] of 0.862 ± 0.21. In addition, the glomerular width in assay [2] came out at 1.04 ± 0.034. In addition, the “fraction of imaged embryos annotated” value in assay [3] is 0.667. In addition, the “pronephric angle neck segment” value in assay [4] is 0.9361 ± 0.0033.
For `CC(CCc1ccc(O)cc1)NCCc1ccc(O)c(O)c1` (configuration not stated) [Dobutamine hydrochloride] the same measures were 0.82 ± 0.23, 0.999 ± 0.032, 1 and 0.997 ± 0.078.
The corresponding values for `O=C(O)c1cn(-c2ccc(F)cc2)c2cc(N3CCNCC3)c(F)cc2c1=O` [Sarafloxacin] are 1.17 ± 0.4, 1.08 ± 0.039, 0.455 and 1.02 ± 0.013.
For `CC1=C(CC(=O)O)c2cc(F)ccc2/C1=C\c1ccc([S+](C)[O-])cc1` (configuration not stated) [Sulindac] the same measures were 0.735 ± 0.15, 0.8774 ± 0.0075, 0.667 and 1.0374 ± 0.00064.
As for `CC(C)(Oc1ccc(CCNC(=O)c2ccc(Cl)cc2)cc1)C(=O)O` [Bezafibrate], the glomerular separation in assay [1] stood at 0.842 ± 0.27. The same compound showed a glomerular width in assay [2] of 0.988 ± 0.072. The “fraction of imaged embryos annotated” value in assay [3] turned out to be 0.917. For the same compound, in assay [4], the “pronephric angle neck segment” value was determined as 0.966 ± 0.0086.
For `CC1Cc2ccccc2N1NC(=O)c1ccc(Cl)c(S(N)(=O)=O)c1` (configuration not stated) [Indapamide] the same measures were 1.2 ± 0.88, 0.904 ± 0.058, 0.909 and 0.988 ± 0.041.
For `COc1cc2nc(N3CCN(C(=O)C4COc5ccccc5O4)CC3)nc(N)c2cc1OC` (configuration not stated) [Doxazosin mesylate] the same measures were 0.958 ± 0.6, 0.965 ± 0.026, 1 and 1.007 ± 0.003.
